# According to PubChem BioAssay (EPA / NIEHS):
# Records with an inconclusive call do not appear. Activity calls are given as the source filed them. The calls were made as follows: active = hit-call score of the fitted dose curve at least 0.9, where 1 is the maximum; inconclusive = response in the unintended direction; inactive = score below 0.9.
# Assay: ACEA_ER_80hr: ACEA Biosciences xCELLigence Real-Time Cell Analysis on Estrogen Receptor Agonism for Proliferation (AID 2282667)
# Settings: T47D proliferation, impedance (xCELLigence), 80 h
# Summary of the method: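 T-47D cells monitored by electrical impedance (xCELLigence) with compound present throughout; 80 h timepoint, positive-direction fitting versus DMSO. Eight-point 1:4 dilutions from 100 uM final, duplicate plates.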
Compound,outcome,AC50
O=C1C(Cl)=C(Cl)C(=O)c2ccccc21,inactive,
CC(C)c1cccc(C(C)C)c1O,inactive,
COP(=S)(OC)Oc1ccc(S(=O)(=O)N(C)C)cc1,inactive,
BrCCBr,inactive,
O=C(Cl)c1ccc(Cl)cc1,inactive,
CCCCCCCCSC(=O)Oc1cc(Cl)nnc1-c1ccccc1,,50 µM (active)
COP(=S)(OC)Oc1cc(Cl)c(Cl)cc1Cl,inactive,
COC(=O)c1sccc1S(=O)(=O)NC(=O)Nc1nc(C)nc(OC)n1,inactive,
COc1ccc(C=O)cc1OC,,15.7 µM (active)
CNC(=O)O/N=C/C(C)(C)S(C)=O (stereo not drawn),inactive,
CCCCCCCCCCCCCCCC[n+]1ccccc1,,0.081 µM (active)
Clc1ccc(C2(Cn3cncn3)CC(Br)CO2)c(Cl)c1 (stereo not drawn),inactive,
CC(=O)OC(c1ccccc1)C(Cl)(Cl)Cl (stereo not drawn),inactive,
CC(C)CCCCCCOC(=O)c1ccccc1C(=O)OCCCCCCC(C)C,inactive,
N#Cc1ccccn1,inactive,
Cl/C=C\C[N+]12CN3CN(CN(C3)C1)C2,inactive,
C=CCc1ccc(OC)cc1,inactive,

Compound,outcome,AC50
CCCCP(CCCC)CCCC,inactive,
NC(=S)Nc1ccccc1,inactive,
CC(=[OH+])/C=C(/C)[O-].CC(=[OH+])/C=C(/C)[O-].CC(=[OH+])/C=C(/C)[O-].[Al],inactive,
CC1CCCCC1NC(=O)Nc1ccccc1 (stereo not drawn),inactive,
Cc1cc(=O)[nH]o1,inactive,
Fc1ccc(C2(Cn3cncn3)OC2c2ccccc2Cl)cc1 (stereo not drawn),inactive,
NN=C(N)N,inactive,
CCC(=O)c1ccccc1,inactive,
O=C(O)Cc1ccccc1,inactive,
CCOP(=O)(CN(CCO)CCO)OCC,inactive,
O=Cc1cccc(Oc2ccccc2)c1,inactive,
O=[N+]([O-])c1ccc(O)c([N+](=O)[O-])c1,,75.8 µM (active)
Clc1nc(Cl)nc(Cl)n1,inactive,
N#CCc1ccc(Cl)cc1,inactive,
CCCCCCCCC(=O)NCc1ccc(O)c(OC)c1,inactive,
CCNc1nc(NC(C)(C)C)nc(SC)n1,inactive,
